In experiment [1] the test system is Human papillomavirus type 1a protein E7 (residues 44-93). Description: small molecules binding HPV E7 44-93 – biochemical, small-molecule microarray, residues 44-93, 635 nm fluorescence, primary screen (AID 1108).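 Note: E7 fragment applied at 1 µg/mL in TBST for 1 h at 4 C; score combines spot fluorescence with its signal to noise ratio.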 The conditions noted are these: fluorescence 635 nm, higher = more signal.
Experiment [2] can be described thus: hepatitis C replication reporter changes, two-sided – Huh7 cells, luciferase reporter, HCV replication inhibitor project, primary screen (AID 1109).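 Note: huh7 hepatoma cells harbouring a luciferase neomycin HCV replicon reporter; luciferase luminescence as measure of HCV replicon replication; test concentration not given here.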 Particulars: Huh7 HCV replicon luciferase reporter, 48 h; higher = more signal.
The target in experiment [3] is Left-right determination factor 2 (Homo sapiens) (UniProt O00292). Description: small molecules binding LEFTY2 protein – biochemical, small-molecule microarray, 635 nm fluorescence scan, primary screen (AID 1110). Particulars: higher = more signal.
The target in experiment [4] is Calmodulin-1 (Homo sapiens) (UniProt P0DP23). Description: small molecules binding calmodulin-1 with EGTA – biochemical, small-molecule microarray, Cy5-labelled CALM1, profiling panel (AID 1111).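 Note: labelled calmodulin applied in Tris saline Tween buffer holding calcium plus EGTA and DTT.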 The conditions noted are these: Cy5-CALM1 binding fluorescence, higher = more signal.
For experiment [5] the target is unchanged. Description: small molecules binding Ca-loaded calmodulin-1 – biochemical, small-molecule microarray, Cy5-labelled CALM1, plus calcium, artefact control for SMM control-protein annotation, profiling panel (AID 1112).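 Note: score merges spot fluorescence with signal to noise from triplicate slides.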 The conditions noted are these: Cy5-CALM1 binding fluorescence, higher = more signal.
The nature of experiment [6]: probe aWnt5a binding to arrayed compounds – biochemical, biotinylated probe, 635/667 nm fluorescence, primary screen (AID 1113).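 Note: score merges 667 nm fluorescence intensity with signal-to-noise per printed feature.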 The conditions noted are these: small-molecule microarray, higher = more signal.
Experiment [7] is described as follows: probe aShh binding to arrayed compounds – biochemical, biotinylated probe, 635/667 nm fluorescence, primary screen (AID 1114).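 Note: probe is biotin-labelled aShh protein from a stem cell growth factor screen; measures binding of labelled protein to compounds printed on the slide; score merges feature fluorescence at 667 nm with signal-to-noise.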 Particulars: small-molecule microarray, higher = more signal.
Experiment [8] is described as follows: probe aNog binding to arrayed compounds – biochemical, biotinylated probe, 635/667 nm fluorescence, primary screen (AID 1115).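 Note: probe is biotinylated aNog protein used at 0.15 µg/mL for 1 h at 4 C; z-score combines 667 nm fluorescence of each spot with its signal to noise.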 Particulars: small-molecule microarray, higher = more signal.
The target of experiment [9] is Torsin-1A-interacting protein 1 (Homo sapiens) (UniProt Q5JTV8). The experiment is described as follows: compound microarray binding of lysate hLAP1 – cell lysate, small-molecule microarray, COS7 lysate, 635/667 nm fluorescence, primary screen (AID 1116). Particulars: 635 nm fluorescence, higher = more signal.
For experiment [10], the target named is Alpha-bungarotoxin (Bungarus multicinctus) (UniProt P60615). The experiment is described as follows: compounds binding labelled alpha-BTX control protein – biochemical, small-molecule microarray, Alexa647 label, 635/667 nm fluorescence, artefact control for SMM control protein annotation, profiling panel (AID 1117). The conditions noted are these: alpha-BTX-A647 binding fluorescence, higher = more signal.
Chain of Alpha-bungarotoxin (Bungarus multicinctus) (P60615 whole entry, looked up): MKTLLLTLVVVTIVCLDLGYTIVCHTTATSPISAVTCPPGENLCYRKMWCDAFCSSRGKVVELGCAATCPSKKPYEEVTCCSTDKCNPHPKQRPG

Chain of Torsin-1A-interacting protein 1 (Homo sapiens) (Q5JTV8 whole entry, looked up): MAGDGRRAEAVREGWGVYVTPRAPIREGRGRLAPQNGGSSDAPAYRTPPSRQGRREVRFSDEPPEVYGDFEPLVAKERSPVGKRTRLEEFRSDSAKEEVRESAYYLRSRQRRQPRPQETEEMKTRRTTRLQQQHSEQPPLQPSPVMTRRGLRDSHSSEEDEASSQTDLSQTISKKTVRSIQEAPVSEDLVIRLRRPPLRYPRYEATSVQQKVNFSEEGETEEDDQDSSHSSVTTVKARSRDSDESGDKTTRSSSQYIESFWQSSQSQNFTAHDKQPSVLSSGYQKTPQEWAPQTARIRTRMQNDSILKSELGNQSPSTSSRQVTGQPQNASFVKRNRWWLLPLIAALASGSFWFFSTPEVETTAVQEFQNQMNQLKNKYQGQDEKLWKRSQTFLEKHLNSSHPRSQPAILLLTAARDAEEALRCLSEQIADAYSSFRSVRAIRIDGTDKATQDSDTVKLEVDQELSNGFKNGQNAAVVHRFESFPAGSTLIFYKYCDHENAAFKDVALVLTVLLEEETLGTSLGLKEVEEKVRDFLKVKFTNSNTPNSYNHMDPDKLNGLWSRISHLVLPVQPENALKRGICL
Chain of Left-right determination factor 2 (Homo sapiens) (O00292 whole entry, looked up): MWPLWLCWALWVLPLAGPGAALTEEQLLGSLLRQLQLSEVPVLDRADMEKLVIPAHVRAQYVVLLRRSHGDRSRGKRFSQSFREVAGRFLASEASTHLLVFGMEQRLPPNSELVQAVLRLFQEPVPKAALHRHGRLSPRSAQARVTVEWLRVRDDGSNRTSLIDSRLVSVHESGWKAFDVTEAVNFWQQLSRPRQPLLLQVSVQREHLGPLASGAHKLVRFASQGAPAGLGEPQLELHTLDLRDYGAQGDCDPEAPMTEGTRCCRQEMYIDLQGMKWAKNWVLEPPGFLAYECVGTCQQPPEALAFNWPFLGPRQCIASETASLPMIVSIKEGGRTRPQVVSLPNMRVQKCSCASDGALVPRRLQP

Take `Cc1cc(C)c(C(O)C2C=CC3C(=O)N(c4ccccc4)C(=O)C3N2Nc2ccccc2F)c(C)c1` (stereo not given): the composite z-score in [1] was 0.0453; in experiment [3] it was -0.636; in experiment [4] it was 0.139; in experiment [5], -0.0086; in [6], 0.184; in [7] it was 0.282. Also, the figures for the composite z-score in experiment [8], in experiment [9] and in experiment [10] were 1.32, 0.563 and 0.505, respectively. The compound further gave a z-score in [2] of 0.937.
For the compound `C=C[C@H]1C(C(=O)OCC)=CC[C@@H](c2ccccc2)N1S(=O)(=O)c1ccc(C)cc1`, the composite z-score is 1.4 in [1]; 0.0641 in [3]; 0.577 in experiment [4]; -0.0986 in [5]; 0.0077 in [6]; -0.181 in experiment [7]. Also, the results for the composite z-score in experiment [8], in experiment [9] and in experiment [10] were -0.289, 0.325 and 0.621, respectively. The compound also yielded a z-score in experiment [2] of -2.78.
For `[N-]=[N+]=Nc1ccccc1C[C@@]1(C(=O)N2CCOCC2)N=C(c2ccc(OCCCO)cc2)O[C@@H]1c1ccccc1`, the composite z-score in [1] is 1; in experiment [3], -0.0238; in [4], 1.37; in [5], -0.258; in [6], 0.291; in experiment [7], 0.771. Further, the composite z-score in experiment [8] is -0.738; in [9], 1.43; in experiment [10], 1.39. Moreover, the z-score in experiment [2] is -1.57.
Consider `C=CCNC(=O)[C@@H]1[C@H]2C(=O)O[C@H](c3ccccc3)[C@H](c3ccccc3)N2[C@H](c2ccccc2OCCO)[C@@]12C(=O)Nc1ccc(C#CCCO)cc12`, for which the composite z-score in experiment [1] was -0.489; in experiment [3], 1.2; in experiment [4], 0.142; in experiment [5], -0.0836; in experiment [6], -0.147; in experiment [7], -0.273. The composite z-score was -0.0965 in experiment [8], 0.544 in experiment [9] and 0.0913 in experiment [10]. This compound also had a z-score in [2] of -0.364.
Take `COC(=O)[C@@]1(Cc2ccc(OC)cc2)[C@H]2c3cc(C(=O)N4CCCC4)n(CCO)c3C[C@H]2CN1C(=O)c1ccccc1`: the composite z-score in experiment [1] was 1.1; in experiment [3] it was -0.352; in experiment [4] it was 0.841; in [5] it was 0.173; in experiment [6], 0.433; in experiment [7], 0.305. The composite z-score in experiment [8] amounted to 1.85; in experiment [9] it was 1.47; in [10] it was 0.365. In experiment [2], this compound displayed a z-score of -0.474.
Consider `COc1ccc(C#Cc2ccc3c(c2)[C@]2(C(=O)N3)[C@H](c3ccc(O)cc3)N3[C@H](c4ccccc4)[C@H](c4ccccc4)OC(=O)[C@H]3[C@@H]2C(=O)Nc2nc3ccccc3s2)cc1`, for which the composite z-score in [1] is 1.26; in experiment [3] it was 0.739; in experiment [4], 1.11; in [5], 0.495; in experiment [6], -0.0685; in experiment [7], -0.0813. Also, the results for the composite z-score in [8], in experiment [9] and in [10] were 0.352, 1.22 and 1.25, respectively. The compound further returned a z-score in [2] of -1.13.
Turning to `COc1ccc(CCNC(=O)[C@@]2(Sc3ccc(C)cc3)CC(=O)N(Cc3ccccc3C(F)(F)F)[C@@H]2c2ccc(CO)cc2I)cc1`, the composite z-score in experiment [1] is 0.497; in experiment [3], -1.5; in experiment [4], 0.138; in experiment [5], 0.14; in [6] it was -0.0792; in experiment [7], -0.0849. Further, the figures for the composite z-score in experiment [8], in [9] and in [10] were 0.924, 0.357 and 1.73, respectively. In addition, the z-score in experiment [2] was -2.42.
For the compound `C[C@@H]1NC(=O)[C@@H](Cc2ccccc2)NC(=O)[C@@]23C(=O)N[C@@H](Cc4ccccc4)C2[C@H](C)[C@@]2(C)O[C@H]2C3/C=C/C/C=C\CNC1=O` (stereo not given in full), the composite z-score in experiment [1] is 0.739; in [3], -0.22; in [4], -0.744; in experiment [5], -1.16; in [6] it was -0.222; in [7], -0.0471. Moreover, the composite z-score is -0.281 in experiment [8], -0.0991 in [9] and -0.537 in experiment [10]. The compound also had a z-score in experiment [2] of -0.857.
For the compound `COc1cc2c(cc1O)C(c1ccc(CN3CCCC3)cc1)N(Cc1cc3c(cc1Br)OCO3)CC2` (stereo not given), the composite z-score was -1.28 in [1]; -0.248 in [3]; 1.47 in [4]; 0.91 in [5]; -0.109 in [6]; -0.2 in [7]. In addition, the values for the composite z-score in experiment [8], in experiment [9] and in experiment [10] were 0.114, 0.16 and 0.132, respectively. In [2], this compound showed a z-score of -2.92.
For the compound `C=CC[C@@]1(C(=O)NCCCOC)N=C(c2ccc(OCCCO)cc2)O[C@@H]1c1ccccc1N=[N+]=[N-]`, the composite z-score in experiment [1] is 1.44; in experiment [3], -0.553; in experiment [4] it was 0.968; in experiment [5] it was -0.105; in experiment [6], -0.0519; in experiment [7] it was 0.0639. The figures for the composite z-score in experiment [8], in [9] and in experiment [10] were 0.291, 0.905 and 0.767, respectively. The compound further showed a z-score in experiment [2] of -1.09.
On to `C=CCC(OC(C)=O)[C@@H]1[C@@H](N(Cc2ccc(-c3cccc(C(F)(F)F)c3)o2)C(=O)Cc2ccc(OC)cc2)c2cc(OCCCO)ccc2N1C(=O)c1ccc(-c2ccccc2)cc1` (stereo not given in full), for which the composite z-score in experiment [1] was -0.433; in experiment [3], -0.164; in experiment [4], -0.364; in [5], -0.341; in experiment [6], 0.0079; in experiment [7], -0.0793. Besides, the composite z-score is -0.577 in [8], -0.205 in experiment [9] and 1.13 in experiment [10]. This compound also had a z-score in experiment [2] of 0.278.
As to `CC(C)NC(=O)[C@@]1(c2ccc([N+](=O)[O-])cc2)CC(=O)N(C2CCCCC2)[C@@H]1c1ccc(CO)cc1`, the composite z-score is 1.46 in experiment [1]; -0.016 in experiment [3]; -0.0034 in experiment [4]; -0.0027 in experiment [5]; 0.0115 in [6]; -0.553 in [7]. Moreover, the composite z-score came out at 0.275 in experiment [8], 2.08 in experiment [9] and 0.621 in experiment [10]. Further, the z-score in experiment [2] was -0.778.
Take `O=C1CS(=O)(=O)C(c2cccc([N+](=O)[O-])c2)N1c1ccccc1` (stereo not given): the composite z-score is -0.611 in experiment [1]; 0.432 in [3]; 0.0568 in experiment [4]; -0.177 in experiment [5]; 0.157 in experiment [6]; 0.122 in [7]. Further, the composite z-score in experiment [8] was -0.217; in experiment [9], 1.49; in experiment [10], 1.98. The z-score in experiment [2] is -0.376.
As to `O=C(Cc1ccccc1)[C@H]1C2C=CCCC(c3ccccc3)=C2CN1Cc1ccccc1` (stereo not given in full), the composite z-score was -0.75 in experiment [1]; 0.174 in experiment [3]; -0.185 in [4]; -0.354 in experiment [5]; -0.0566 in experiment [6]; -0.124 in experiment [7]. In addition, the composite z-score was 0.0326 in experiment [8], 0.163 in experiment [9] and -0.0051 in [10]. For the same compound, the z-score in experiment [2] is -0.576.
Turning to `[N-]=[N+]=NCc1ccccc1C[C@@]1(C(N)=O)N=C(c2ccc(OCCCO)cc2)O[C@@H]1c1ccccc1`, the composite z-score was 1.43 in experiment [1]; -1.41 in [3]; 1.85 in experiment [4]; 0.989 in [5]; -0.0417 in experiment [6]; -0.0035 in experiment [7]. The composite z-score in experiment [8] is -0.071; in [9], 2.07; in experiment [10], 2.33. Further, the z-score in experiment [2] was -1.74.
As to `NC(=O)NCC#Cc1ccc2c(c1)[C@]1(C(=O)N2)[C@H](c2ccccc2OCCO)N2[C@H](c3ccccc3)[C@H](c3ccccc3)OC(=O)[C@H]2[C@@H]1C(=O)O`, the composite z-score in [1] was 1.27; in experiment [3] it was -0.351; in [4] it was 0.505; in [5] it was 0.629; in experiment [6], -0.169; in experiment [7] it was -0.0035. Moreover, the composite z-score in experiment [8] was -0.359; in experiment [9], 0.299; in experiment [10] it was 0.589. The compound also came in with a z-score in experiment [2] of -0.331.
Take `CC(=O)NCCCC[C@@H]1NC(=O)[C@@H]2C[C@H](C(=O)NCCCCCN)[C@H](c3ccc(O)cc3)N2C1=O`: the composite z-score in experiment [1] was 1.32; in experiment [3], 1.31; in experiment [4], 0.331; in experiment [5], 0.711; in experiment [6], 0.258; in experiment [7] it was -0.0794. In addition, the values for the composite z-score in experiment [8], in experiment [9] and in experiment [10] were -0.158, 1.31 and 0.766, respectively. In experiment [2], this compound had a z-score of -0.663.
On to `C=CCOC(=O)[C@@H]1[C@H]2C(=O)O[C@H](c3ccccc3)[C@H](c3ccccc3)N2[C@H](c2ccc(OCCOC(=O)[C@@H]3C[C@@H]4C(=O)N[C@@H](CCCC[N+](C)(C)C)C(=O)N4[C@@H]3c3ccc(O)cc3)cc2)[C@@]12C(=O)Nc1ccc(I)cc12`, for which the composite z-score is 1.41 in experiment [1]; 0.459 in experiment [3]; -0.14 in [4]; -0.521 in experiment [5]; -0.112 in [6]; 0.614 in [7]. The composite z-score is 0.559 in experiment [8], 1.36 in experiment [9] and 0.923 in [10]. Also, the z-score in experiment [2] is -0.282.

These data come from PubChem BioAssay.
